High-throughput results deposited in PubChem BioAssay by several laboratories.
RAM inhibit – inhibitors of the yeast RAM network; S. cerevisiae dse1pr::URA3 reporter, 5-FOA growth OD615, 2 d; analog-sensitive cbk1-as2 kinase mutant strain; inhibition, % at 50 µM; hit rate 1.8% among 190,000;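 active = inhibition above a set limit, 3 SD over mean compound inhibition, cut at about 8.4% in these data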;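 also: inhibition rescues growth on 5-FOA so higher OD means more RAM inhibition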
Cl transport mod – KCC2 (human) Cl- transport modulation; hit rate 2.2% among 190,000; AID 1456; B-score of Tl+ flux slope (higher = more flux/activation; lower = inhibition) at 10 µM; KCC2 cells, thallium flux FluoZin-2 fluorescence;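 active = thallium flux slope and its plate-corrected score both differing from the plate sample mean at a set confidence after two filtering rounds, in either direction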;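 also: slope of fluorescence scaled to starting intensity during 10 to 20 s after thallium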
S1P4 antagonist – blocks the human S1P4 receptor; O95977; S1P4-expressing cells, antagonist mode, reporter read-out; inhibition, % at 4.98 µM; hit rate 0.26% among 220,000; in the data active = inhibition above about 29%
S1P4 agonist – activates the human S1P4 receptor | S1P4-expressing cell line, agonist reporter assay | AID 1509 | hit rate 0.35% among 220,000 | activation, % at 4.98 µM | O95977; in the data active = activation above about 11%
S1P3 antagonist – S1P3 (human) receptor antagonism. inhibition, % at 4.98 µM. AID 485. hit rate 0.27% among 170,000. Q99500. CHO S1P3 NFAT-BLA reporter, FRET fluorescence, antagonist mode;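 active = inhibition above the plate cutoff, the mean inhibition of test wells on that plate plus 3 SD, cut at about 28% in these data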;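 also: cells challenged with S1P at its EC80 of 0.8 µM; blue over green emission ratio from cleaved BLA substrate after 4 h stimulation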
ROMK primary – modulates human ROMK potassium channel activity. P48048. Tet-inducible ROMK, thallium flux fluorescence; actives lie on both sides. B-score at 10 µM. hit rate 2% among 130,000. AID 1918;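 active = signal ratio slope over the read window, or its plate-corrected B-score, at least 3 SD from the plate mean, either direction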;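 also: B-score of the F/F0 ratio slope over 7 to 12 s after thallium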
KCC2 secondary – KCC2 (human) modulation, secondary assay; normalised thallium flux (F/F0 slope) at 10 µM; hit rate 15% among 3,700; shares compounds with Cl transport mod; AID 1713; HEK293-KCC2, thallium flux, FluoZin2 fluorescence; stronger effect = higher value;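 active = thallium flux slope above the same plate's solvent-only control mean plus 3 SD; inconclusive = the two replicate wells disagree; inactive = no significant difference from solvent-only control wells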
KCC2 bumet counter – bumetanide-insensitive thallium flux in KCC2 cells with ouabain, counter-screen | shares compounds with Cl transport mod | hit rate 49% among 3,700 | AID 1714 | normalized thallium flux at 10 µM | HEK293-KCC2 + bumetanide/ouabain, thallium flux FluoZin2; stronger effect = higher value;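 active = thallium entry rate above the same plate's blocked-transporter control wells by more than 3 SD; inconclusive = the two repeat wells disagree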;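 also: raw slope of fluorescence over initial fluorescence between 10 and 20 s after thallium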
KCC2 secondary2 – confirmation of human KCC2 transport modulators; normalized thallium flux at 10 µM; AID 1715; shares compounds with Cl transport mod; hit rate 23% among 3,700; HEK293-KCC2, thallium flux FluoZin2 fluorescence; actives lie on both sides; F/F0 rise rate, 10–20 s post-thallium;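 active = thallium flux slope more than 3 SD above or below the plate's solvent-only control mean, mostly below; inconclusive = the two repeat wells disagreed; inactive = no significant shift from solvent-only controls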
HEK293 Tl flux – acts in parental HEK cells, KCC2 counter-screen | shares compounds with Cl transport mod | HEK293 parental cells, thallium flux FluoZin2, ouabain; baseline-ratio fluorescence slope, 10–20 s after thallium | thallium flux rate (normalised fluorescence) at 10 µM | hit rate 46% among 3,700;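 active = thallium flux rate significantly above the same plate's solvent-only control wells, beyond their mean plus 3 SD; inconclusive = the two replicate wells gave conflicting results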
KCC2 ouabain – modulates human KCC2 on retest with ouabain | shares compounds with Cl transport mod | HEK293-KCC2, thallium flux FluoZin2 fluorescence; bidirectional: low = inhibitor, high = activator | raw Tl+ flux slope (below DMSO = inhibition, above = activation) at 10 µM | hit rate 48% among 3,700 | AID 1717;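 active = thallium flux slope beyond 3 SD from same-plate DMSO control mean in most replicates, usually higher, sometimes lower; inconclusive = repeat tests gave conflicting results; inactive = no significant difference from controls in most replicates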;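 also: slope of initial-normalized fluorescence between seconds 10 and 20 after thallium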
HEK293 Tl flux2 – acts in parental HEK cells, second KCC2 counter-screen | hit rate 33% among 3,700 | HEK293 parental, thallium flux FluoZin-2 fluorescence slope | thallium flux slope at 10 µM | shares compounds with Cl transport mod;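 active = thallium flux slope above the same plate's solvent-control mean plus 3 SD in both duplicate wells; inconclusive = duplicate wells that disagreed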;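 also: run without ouabain in cells lacking the KCC2 cotransporter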
A number is an active result; . = inactive; ? = inconclusive; / = no result given. Compounds with a hit are over-represented: about 5.1% of the library has one in this group of screens.

SMILES	RAM inhibit	Cl transport mod	S1P4 antagonist	S1P4 agonist	S1P3 antagonist	ROMK primary	KCC2 secondary	KCC2 bumet counter	KCC2 secondary2	HEK293 Tl flux	KCC2 ouabain	HEK293 Tl flux2
[O-][n+]1cccc2c(Br)cc(Br)c(O)c21	.	29	.	.	.	.	.	0.073	0.047	0.047	0.064	0.034
Cc1nc2c(-c3ccccc3)c[nH]n2c(=O)c1Cc1ccccc1	.	16.3	.	.	.	.	.	0.025	.	0.02	0.0296	0.0194
COc1ccc(-c2cc(C(=O)NCc3cccs3)no2)cc1	/	.	.	.	.	.	/	/	/	/	/	/
NC(=O)CSc1ncnc2c1oc1ccccc12	.	.	.	.	.	/	/	/	/	/	/	/
Cc1ccc(-c2n[nH]c(=S)c3ccccc23)cc1	.	8.9	.	.	.	.	.	0.025	.	0.0097	?	.
Cc1ccc(Nc2nnc(SCc3cc(=O)n4ccsc4n3)s2)c(C)c1	.	-7.6	.	.	.	/	.	.	?	.	0.016	.
CC1=NN(C(=O)Cc2ccccc2)C(O)(c2cccnc2)C1 (stereo unspecified)	.	/	.	.	/	/	/	/	/	/	/	/
C/C(=N\NC(=O)c1cc([N+](=O)[O-])cc([N+](=O)[O-])c1)c1ccco1	.	38	.	.	.	.	0.03	0.075	?	0.038	0.055	0.017
COc1cccc(-c2csc(N3CCN(C(=O)Nc4ccccc4Cl)CC3)n2)c1	.	.	.	.	.	.	/	/	/	/	/	/
COc1ccccc1NC(=O)N1CCCC(C(=O)Nc2cccc(C)c2C)C1 (stereo unspecified)	.	.	.	.	.	.	/	/	/	/	/	/
C#Cc1ccc([C@@H]2C=C(C(=O)N3CCOCC3)O[C@H](OCC)[C@H]2CCCO)cc1	.	.	.	.	.	/	/	/	/	/	/	/
O=C(CSc1nnc(-c2ccccc2Br)o1)Nc1cccc2ccccc12	.	.	.	.	.	/	/	/	/	/	/	/
CCCC(C)NC(=O)COc1ccc(S(=O)(=O)c2ccc(OCC(=O)NC(C)CCC)cc2)cc1 (stereo unspecified)	.	.	.	.	.	.	/	/	/	/	/	/
S=C(NCCc1ccccc1)NCc1cccs1	.	-4.4	.	.	.	/	.	.	0.025	.	.	.
Cc1cc(C)c2cc(C#N)c(N3CCCC3)nc2c1	.	8.7	.	.	.	.	.	.	.	.	.	.
CCCCc1ccc(-n2c(Cc3cccs3)n[nH]c2=S)cc1	.	58.4	.	.	.	.	.	0.0968	0.0633	0.0799	0.0525	0.0668
Cn1c(=O)nc2n(Cc3ccccc3)c3cccc(Cl)c3cc-2c1=O	.	.	.	.	.	/	/	/	/	/	/	/
CCn1c2ccccc2c2nc3ccccc3nc21	.	/	.	.	.	/	/	/	/	/	/	/
CCc1cc2cc(C)cc(C)c2nc1SCC(=O)NNC(=O)c1ccco1	.	.	.	.	.	.	/	/	/	/	/	/
COc1cccc(CC2CC(=O)N(c3ccc4c(C)cc(=O)oc4c3)C2=O)c1 (stereo unspecified)	.	.	.	.	.	.	/	/	/	/	/	/
CC(=O)NC(=S)Nc1ccc(NC(=O)c2cccnc2Cl)cc1	/	.	.	.	.	/	/	/	/	/	/	/
O=C(O)CSc1ncnc2sc3c(c12)CCC3	.	7.8	.	.	/	/	0.016	0.035	.	0.016	0.037	0.012
CCn1ncc(Cl)c1C(=O)Nc1cc([N+](=O)[O-])ccc1OC	.	.	.	.	.	.	/	/	/	/	/	/
CN(NS(=O)(=O)c1ccc(Cl)cc1)c1nc(C(F)(F)F)nc2ccccc12	.	-2.9	.	.	.	/	.	.	.	?	.	.
O=C1COc2ccc(C(=O)COc3ccc([N+](=O)[O-])cc3)cc2N1	/	.	.	.	.	/	/	/	/	/	/	/
SMILES	RAM inhibit	Cl transport mod	S1P4 antagonist	S1P4 agonist	S1P3 antagonist	ROMK primary	KCC2 secondary	KCC2 bumet counter	KCC2 secondary2	HEK293 Tl flux	KCC2 ouabain	HEK293 Tl flux2
CC1CCCCN1S(=O)(=O)c1ccc(C(=O)Nc2sccc2C(N)=O)cc1 (stereo unspecified)	.	-3.95	.	.	/	/	.	.	.	.	.	.
CCOC(=O)N1C=CC=C[C@@H]2[C@@H](N3C(=O)c4ccccc4C3=O)C(=O)N21	.	.	.	.	.	.	/	/	/	/	/	/
Cc1ccc(-c2n[nH]c(=S)n2/N=C/c2sccc2C)cc1	/	18.6	.	.	.	/	.	0.0212	.	0.0149	0.0246	0.0168
COc1ccc(OC)c(CN2CCN(c3ccccc3OC)CC2)c1	.	8.77	.	.	.	/	.	.	.	.	.	.
O=C1/C(=C\c2ccco2)NC(=S)N1c1ccccc1	.	15	.	.	.	.	0.015	0.033	.	0.018	?	0.013
CCc1c(C(=O)N/N=C/c2ccc(C)o2)csc1C	.	.	.	.	/	.	/	/	/	/	/	/
CCNc1ccc(P(=O)(c2ccccc2)c2ccccc2)cc1	.	.	.	.	.	.	/	/	/	/	/	/
Oc1ccc(N2CCN(c3nnnn3-c3ccccc3)CC2)cc1	.	.	.	.	.	.	/	/	/	/	/	/
COc1cc2ccccc2nn1	/	.	.	.	.	/	/	/	/	/	/	/
Cc1nc(Nc2ccc(Cl)cc2Cl)sc1C(=O)Nc1ccccc1	.	3.7	.	.	.	.	.	.	.	.	.	.
S=c1[nH]nc(C2(c3ccccc3)CCCC2)o1	/	-3.14	.	.	.	/	.	.	0.0233	.	0.0184	.
CCOc1ccc(NC(=O)CN2CC(c3ccccc3)CC2=O)cc1 (stereo unspecified)	.	-2.8	.	.	/	/	.	.	.	.	.	.
CCCCN(CC)S(=O)(=O)c1ccc(C(=O)Nc2nnc(-c3ccccc3Cl)o2)cc1	.	/	.	.	.	/	/	/	/	/	/	/
